Screens from PubChem BioAssay.
Only some compounds are listed: those with a hit (about 19% of all), similar ones and a draw of the others.
HT1080 IDH1KD tx = qHTS for induction of synthetic lethality in tumor cells producing 2HG: qHTS for the HT-1080-IDH1KD cell line. HT-1080 IDH1 knockdown viability, ATP luminescence, 48 h. Potency, µM (titrated, usually from 46.1 µM), actives largely listed as cytotoxic. 2% of 360,000 active
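Cytotoxicity counter-line: IDH1KD HT-1080, 48 h, CellTiter-Glo. Curves classed by r2, magnitude and activity.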
KB-3-1 tox = qHTS assay for MDR1-selective chemotherapeutics: Primary screen using the parental adenocarcinoma cell KB-3-1; Potency, µM (series often up to 46.1 µM), usual class: cytotoxic; AID 1347075, 2019; 1.4% of 400,000 active; KB-3-1 viability, CellTiter-Glo ATP luminescence, 72 h; note: nearly all actives have a fitted effect of over 60% in size
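KB-3-1 cells, DMEM (no phenol red) + 10% FBS; compound by pin transfer, 72 h, 37 °C. Readout: CellTiter-Glo luminescence after 10 min. Data normalized, curve-fitted.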
TDP1 cell noCPT = qHTS for Inhibitors of human tyrosyl-DNA phosphodiesterase 1 (TDP1): qHTS in cells in absence of CPT; DT40 Tdp1-/- hTDP1 cells, no CPT, ATP luminescence, 48 h; Potency, µM (titrated, usually from 46.2 µM), most hits filed as inhibitors; 15% of 420,000 active; note: nearly all actives have a fitted effect of over 55% in size
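Seeded 400 DT40-hTDP1 cells/well (vehicle DMSO, no 20 nM CPT); pinned compounds; ≥48 hr at 37 °C; CellTiter-Glo luminescence as viability measure.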
HT1080-NT tox = qHTS for induction of synthetic lethality in tumor cells producing 2HG: qHTS for the HT-1080-NT fibrosarcoma cell line | HT-1080-NT fibrosarcoma viability, CellTiter-Glo ATP luminescence, 48 h | 1.6% of 360,000 active | Potency, µM (top dose mostly 46.1 µM), most hits filed as cytotoxic | AID 686970, 2013;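 note: NT is the 2HG producing partner of a matched IDH1 knockdown line; nearly all actives have a fitted effect of over 55% in size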
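A 48-hour cytotoxicity screen used HT-1080-NT cells plated 2 hours before compound delivery. ATP-based CellTiter-Glo luminescence measured viability, normalized to DMSO and no-cell controls.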
KB-V1 MDR tox = qHTS assay for MDR1-selective chemotherapeutics: Primary screen using the drug-selected MDR subline cells KB-V1. 3.4% of 400,000 active. KB-V1 MDR cells viability, CellTiter-Glo, 72 h. AID 1347076, 2019. Potency, µM (doses to about 46.1 µM), actives largely listed as cytotoxic; note: nearly all actives have a fitted effect of over 60% in size
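Cytotoxicity via CellTiter-Glo luminescence after 72 h compound exposure at 37 degrees C. Cells: drug-selected KB-V1 line, DMEM phenol-red free plus 10% FBS. Compounds tested at multiple concentrations; normalized data fitted to concentration-effect curves.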
DT40 TDP1 CPT = qHTS for Inhibitors of human tyrosyl-DNA phosphodiesterase 1 (TDP1): qHTS in cells in presence of CPT. Potency, µM (series often up to 46.2 µM), most hits filed as inhibitors. AID 686979, 2013. chicken DT40 Tdp1-/-;hTDP1 cells + 20 nM CPT, ATP luminescence, 48 h. 12% of 420,000 active; note: nearly all actives have a fitted effect of over 55% in size
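Cell growth measured by CellTiter-Glo luminescence after a minimum 48 h, 37 C compound exposure with 20 nM CPT in Tdp1-knockout DT40 cells stably expressing hTDP1, seeded 400/well; qHTS titration format.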
Numbers stand for hits; n = inactive; u = inconclusive; x = not tested or not shown; [ ] = remark or other dose. Calls come from the whole dose curve; as a rule, active = well fitted curve in the direction sought with a large enough effect; inconclusive = small, poorly fitted or top-dose-only effect, or another doubt; inactive = no such curve, though single readings can be large; an effect the other way counts as inactive or inconclusive.

SMILES	HT1080 IDH1KD tx	KB-3-1 tox	TDP1 cell noCPT	HT1080-NT tox	KB-V1 MDR tox	DT40 TDP1 CPT
Cc1ccc(CS(=O)(=O)c2ccccc2-c2nnc(-c3ccc(Cl)cc3)o2)cc1	n	u	18.4µM	n	u	u
COc1cccc(CNC(=O)C2=C(C)C(=O)OC23CCN(C(C)=O)CC3)c1OC	x	u	n	x	n	n
COc1cccc(-n2c(C)nc3c(cnn3-c3ccc(Cl)cc3)c2=O)c1	n	n	7.3µM	n	n	8.2µM
CN(C)c1nc2c(c(=O)[nH]c(=O)n2C)n1CCCc1ccccc1	n	u	n	n	u	n
Cc1c(N2C(=O)/C(=C\c3ccccc3O)SC2=S)c(=O)n(-c2ccccc2)n1C	n	n	u	n	n	7.31µM
COc1ccc(/C=N/Nc2ncnc3c2[nH]c2ccc(C)cc23)c(OC)c1OC	n	n	15µM	n	n	u
CCOC(=O)[C@]12Cc3c(cc(OC)c(OC)c3OC)[C@H]1N(Cc1ccccc1)C(=O)c1cc(F)c(F)cc12	u	u	26µM	u	u	u
COc1cccc(C(=O)c2sc(Nc3ccc(C)cc3C)c(S(=O)(=O)c3ccccc3)c2N)c1	x	n	n	x	n	n
Cc1ccc(CC(=O)NCc2ccc(F)cc2)cc1	7.3µM	u	4.6µM	9.2µM	u	4.1µM
COc1cccc(-c2cc(C(=O)N/N=C/c3cccc(OC)c3OC)c3ccccc3n2)c1	n	n	4.6µM	n	n	21µM
COc1ccc(NC(=O)c2cc3ccccc3cc2OC)cc1OC	n	n	18µM	n	n	u
O=C(Nc1nc(-c2ccccn2)cs1)c1ccccc1-n1cnnn1	u	u	u	u	u	2.59µM
O=C(C[n+]1ccccc1)N/N=C/c1cccs1	n	n	n	n	n	n
C/C(=N\O)c1ccc2c3c([nH]c2c1)CCCC3	n	8.2µM	u	n	n	u
Cc1ccc(-n2nc(CC#N)c(C#N)c2N)cc1Cl	n	n	n	n	n	n
COc1ccc(CCC(=O)NC2CCC(C)CC2)cc1 (stereo not drawn)	n	n	n	n	n	n
N#Cc1cccc(-c2cncnc2NCCc2cnc[nH]2)c1	x	x	n	x	x	n
COc1ccc(-c2csc(C(C)(O)c3ccc(F)c(F)c3)n2)cc1OC (stereo not drawn)	n	n	u	n	n	18.4µM
c1cncc(-c2nc(NCCCN3CCOCC3)c3c4c(sc3n2)CCC4)c1	u	u	23µM	18µM	n	u
Cc1cc(C(=O)Nc2ccccc2-c2nc(CNC(=O)c3cc4ccccc4cn3)c(C)o2)c(C)o1	x	x	n	x	x	n[9.04 µM]
CCCNC(=O)C1(C)CCN(C(=O)c2cccc(C(F)(F)F)c2)C1 (stereo not drawn)	n	n	n	n	n	n
COc1cc(NC(=O)c2nn(C)c3c2COc2ccccc2-3)cc(OC)c1OC	x	x	3.3µM	x	x	4.6µM
COc1cnc(SCc2c(Cl)cccc2Cl)nc1Cl	n	n	n	n[9.24 µM]	u	n
COc1cc(/C=N/n2nnnc2Nc2ccccc2)cc(OC)c1OC	n	n	18µM	n	2.6µM	15µM
CCN(CCCNC(=O)CNC(=O)c1nn(-c2ccc(OC)c(OC)c2)c(=O)c2ccccc12)c1ccccc1	n	n	18µM	n	n	u
SMILES	HT1080 IDH1KD tx	KB-3-1 tox	TDP1 cell noCPT	HT1080-NT tox	KB-V1 MDR tox	DT40 TDP1 CPT
Nc1nc(Cl)cc(N2CCC(c3cc(-c4ccc(Cl)cc4)n[nH]3)CC2)n1	11.2µM	u	2.82µM	22.4µM	14.6µM	3.55µM
COc1cc(/C=N/NC(=O)c2csc3c2CCCC3)cc(OC)c1O	n	n	5.2µM	n	n	u
C(#Cc1ccccc1)CN1CCOCC1	n	n	n	n	n	n
COc1ccccc1C(=O)NC(CCSC)C(=O)NCc1ccncc1 (stereo not drawn)	n	n	n	n	u	n
O=C(Nc1ccc(N2CCN(C(=O)c3cccs3)CC2)c(Cl)c1)c1ccco1	u	u	15µM	n	3.7µM	u
CCc1nc2ccccc2n1CCCCOc1ccc(C)cc1	x	u	8.2µM	x	n	u
COC(=O)[C@@H]1[C@@H](C#N)C2(c3ccccc3-c3ccccc32)N(c2ccc(Cl)cc2)N1C#N	23µM	u	3.7µM	23µM	u	3.3µM
COc1cc(-c2cc(=O)c3ccccc3o2)ccc1O	n	n	u	n	u	u
CCCc1ncc(CN2CCC(C(=O)Nc3cccc(-c4cscn4)c3)CC2)cn1	n	n	29µM	n	n	u
CCOc1ccc(NC(=O)/C=C\C(=O)N(c2ccc(C(C)C)cc2)C(C(=O)NCc2ccco2)c2ccc(F)cc2)cc1 (stereo not drawn)	x	x	13µM	x	x	5.2µM
COc1ccc(OC(C)C(=O)N2CCc3ccccc3C2)cc1 (stereo not drawn)	n	u	21µM	n	u	u
CCOc1ccc(-n2c(SCC(=O)NC)nnc2-c2ccco2)cc1	n	n	n	n	n	n
O=S1(=O)CC(N2CCCC2)CN1Cc1cn(Cc2ccc(Cl)cc2)nn1 (stereo not drawn)	n	n	n	n	n	n
CCOC(=O)C1CCCN(c2ncnc3c2cnn3-c2ccc(Cl)cc2)C1 (stereo not drawn)	u	n	u	n	13µM	n
COC(=O)c1ccc(NC(=O)C(=O)N2CCN(C(=S)Nc3ccc(OC)cc3)CC2)cc1	n	n	u	n	21µM	n
COc1ccccc1N1CCN(c2ccnc3cc(Cl)ccc23)CC1	7.31µM	6.51µM	4.61µM	3.66µM	u	2.59µM
